Active and inactive are the calls of the source. The calls were made as follows: active = hit-call score of the fitted dose curve at least 0.9, where 1 is the maximum; inactive = score below 0.9.
Columns and labels:
[1] = ATG_CRE_CIS: Attagene CIS-FACTORIAL HepG2 Assay for human cAMP Responsive Element (CRE) binding protein 3 (AID 2282926); conditions: HepG2 CRE cis-reporter, Attagene multiplexed mRNA; actives raise or lower the signal
Procedure, shortened: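 Cells carrying cis-regulated reporter constructs respond through their own endogenous factors. After 24 h treatment, RNA is reverse-transcribed, amplified, labelled and sized by capillary electrophoresis; up- and down-regulation are both scored against vehicle.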

[2] = biological target: CCAAT/enhancer-binding protein beta (Homo sapiens) (UniProt P17676); assay: ATG_C_EBP_CIS: Attagene CIS-FACTORIAL HepG2 Assay for human CCAAT/Enhancer Binding Protein (C/EBP) beta (AID 2282927); conditions: HepG2 Attagene cis-factorial transcription factor reporter; actives raise or lower the signal
CCAAT/enhancer-binding protein beta (Homo sapiens), sequence (P17676 whole entry, looked up, the tested form may be a part): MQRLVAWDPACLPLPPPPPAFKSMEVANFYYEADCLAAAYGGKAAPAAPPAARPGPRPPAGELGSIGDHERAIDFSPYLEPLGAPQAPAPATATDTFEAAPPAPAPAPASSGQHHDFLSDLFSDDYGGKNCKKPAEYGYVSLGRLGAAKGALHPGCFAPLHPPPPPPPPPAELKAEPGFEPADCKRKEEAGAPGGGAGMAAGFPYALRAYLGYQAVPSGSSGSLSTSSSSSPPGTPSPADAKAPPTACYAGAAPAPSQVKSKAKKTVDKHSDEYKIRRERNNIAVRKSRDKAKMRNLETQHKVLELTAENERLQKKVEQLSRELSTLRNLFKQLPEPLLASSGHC
Procedure, shortened: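 Chemical-treated HepG2 cells (24 h) bearing cis-regulated reporter constructs were processed for total RNA, then reverse transcription, PCR amplification, fluorescent primer extension and fragment analysis; gain- and loss-of-signal were fitted against DMSO.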

[3] = ATG_CMV_CIS: Attagene CIS-FACTORIAL HepG2 Assay for human CMV (Internal Marker) (AID 2282928); conditions: HepG2 CMV promoter reporter, transcription factor profiling; actives raise or lower the signal;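 also: endpoint acts as a background internal control marker rather than a target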
Procedure, shortened: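 Bidirectional fits against DMSO are applied to reporter mRNA, read by RT-PCR with capillary electrophoresis, from HepG2 cells exposed 24 h. The endpoint serves as an internal CMV background marker within the cis-factorial reporter panel.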

[4] = ATG_DR4_LXR_CIS: Attagene CIS-FACTORIAL HepG2 Assay for human Liver X Receptor (LXR), DR4 submotif (AID 2282929); conditions: HepG2 Attagene DR4 cis-reporter, mRNA transcription; actives raise or lower the signal
Procedure, shortened: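 Fluorescence intensity of labelled reporter cDNA fragments, separated by capillary electrophoresis, gives the signal. HepG2 cells bearing cis-regulated reporter constructs were treated 24 h; activity fitted bidirectionally relative to DMSO negative control.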

[5] = ATG_AP_1_CIS: Attagene CIS-FACTORIAL HepG2 Assay for human Activator Protein 1 (AP-1) (AID 2282931); conditions: HepG2 Attagene cis-factorial AP-1 reporter mRNA; actives raise or lower the signal
Procedure, shortened: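 Multiplexed HepG2 reporter assay, 24 h dosing. mRNA induction detected by RT-PCR plus capillary electrophoresis. Activity fitted in both directions against DMSO.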

[6] = ATG_AP_2_CIS: Attagene CIS-FACTORIAL HepG2 Assay for human Activator Protein 2 (AP-2) (AID 2282932); conditions: HepG2 AP-2 cis-reporter, Attagene transcription factor profiling; actives raise or lower the signal
Procedure, shortened: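 Assay in transfected HepG2 with promoter-regulated reporters, 24 h incubation after dosing. Signal is reporter mRNA fluorescence (RT-PCR, capillary electrophoresis), analysed for both increases and decreases relative to DMSO controls.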

[7] = ATG_BRE_CIS: Attagene CIS-FACTORIAL HepG2 Assay for human Bone Morphogenetic Protein (BMP) Response Element (BRE) (AID 2282933); conditions: HepG2 BMP response element reporter, Attagene transcription factor profiling; actives raise or lower the signal
Procedure, shortened: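 Fluorescence-labelled reporter cDNA fragments, separated by capillary electrophoresis, gave the signal for this component of a 52-readout multiplex. HepG2 cells were transfected, exposed to chemicals for 24 h, and compared with DMSO using bidirectional fitting.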

[8] = biological target: Retinoic acid receptor alpha (Homo sapiens) (UniProt P10276); assay: ATG_DR5_RAR_CIS: Attagene CIS-FACTORIAL HepG2 Assay for human Retinoic Acid Receptor Alpha (RARE), DR5 submotif (AID 2282934); conditions: HepG2 Attagene cis-factorial RARE DR5 reporter, mRNA; actives raise or lower the signal;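 as to AC50: reporter responds to endogenous RAR alpha beta and gamma in HepG2 not RARA alone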
Retinoic acid receptor alpha (Homo sapiens), sequence (P10276 whole entry, looked up): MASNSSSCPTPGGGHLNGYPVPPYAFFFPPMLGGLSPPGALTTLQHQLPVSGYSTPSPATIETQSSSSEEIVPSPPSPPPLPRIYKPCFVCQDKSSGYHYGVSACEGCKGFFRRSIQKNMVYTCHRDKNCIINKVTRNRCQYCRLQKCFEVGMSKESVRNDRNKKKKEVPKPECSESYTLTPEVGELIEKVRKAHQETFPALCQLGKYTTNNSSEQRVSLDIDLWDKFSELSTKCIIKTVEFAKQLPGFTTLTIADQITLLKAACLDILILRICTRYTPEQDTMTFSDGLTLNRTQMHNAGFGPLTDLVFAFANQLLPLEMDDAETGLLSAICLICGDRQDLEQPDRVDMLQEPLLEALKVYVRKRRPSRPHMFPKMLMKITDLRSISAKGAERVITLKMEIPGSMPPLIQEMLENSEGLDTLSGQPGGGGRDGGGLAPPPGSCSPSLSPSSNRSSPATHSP
Procedure, shortened: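 Transfected HepG2 reporter cells are exposed to chemicals for 24 h. Then RNA is extracted and the DR5 element reporter transcript is measured by RT-PCR and capillary electrophoresis, with bidirectional curve fitting relative to DMSO.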

[9] = biological target: Transcription factor E2F1 (Homo sapiens) (UniProt Q01094); assay: ATG_E2F_CIS: Attagene CIS-FACTORIAL HepG2 Assay for human E2F Transcription Factor 1 (AID 2282935); conditions: HepG2 Attagene cis-reporter, E2F reporter RNA transcripts; actives raise or lower the signal
Transcription factor E2F1 (Homo sapiens), sequence (Q01094 whole entry, looked up): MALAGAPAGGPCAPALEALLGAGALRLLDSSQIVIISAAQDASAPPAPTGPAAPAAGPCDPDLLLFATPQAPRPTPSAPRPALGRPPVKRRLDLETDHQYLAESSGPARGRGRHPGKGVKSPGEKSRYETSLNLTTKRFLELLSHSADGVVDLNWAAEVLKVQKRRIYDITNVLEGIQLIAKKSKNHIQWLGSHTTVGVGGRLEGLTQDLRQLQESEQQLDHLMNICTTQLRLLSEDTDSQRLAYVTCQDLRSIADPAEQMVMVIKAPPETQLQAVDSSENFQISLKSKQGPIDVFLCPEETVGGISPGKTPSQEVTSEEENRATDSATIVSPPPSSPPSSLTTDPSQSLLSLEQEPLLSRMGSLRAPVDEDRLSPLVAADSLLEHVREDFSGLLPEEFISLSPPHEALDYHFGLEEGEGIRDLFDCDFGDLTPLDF
Procedure, shortened: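 In this cis-factorial format, endogenous factor activity drives transfected reporters in HepG2; transcripts collected at 24 h are quantified by fluorescence after RT-PCR and capillary separation.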

[10] = ATG_E_Box_CIS: Attagene CIS-FACTORIAL HepG2 Assay for human Enhancer Box (E-box) (AID 2282936); conditions: HepG2 E-box cis-reporter transcription, actives raise or lower the signal
Procedure, shortened: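 Measured 24 h post-dosing in HepG2 cells transfected with multiple cis-regulated reporter units, signal being reporter mRNA induction detected by fluorescent RT-PCR with capillary electrophoresis; gain or loss fitted against DMSO.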

[11] = ATG_M_61_CIS: Attagene CIS-FACTORIAL HepG2 Assay for M61 Transcription Factor (Internal Marker) (AID 2282937); conditions: HepG2 Attagene CIS-FACTORIAL M61 internal marker reporter; actives raise or lower the signal
Procedure, shortened: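 Endogenous transcription factor activity in HepG2 is read through transiently transfected cis-element reporter units. After 24 h dosing, RNA undergoes reverse transcription, PCR and primer extension with 6-FAM before capillary electrophoresis; DMSO-referenced bidirectional fit.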

[12] = ATG_EGR_CIS: Attagene CIS-FACTORIAL HepG2 Assay for human Early Growth Response 1 (EGR1) (AID 2282938); conditions: HepG2 Attagene CIS-FACTORIAL EGR reporter mRNA; actives raise or lower the signal
Procedure, shortened: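 Activity is taken as induction or loss of reporter mRNA versus DMSO, fitted bidirectionally. Transcripts from cis-regulated reporter units in transiently transfected HepG2 were measured after 24 h by RT-PCR with capillary electrophoresis.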

[13] = ATG_M_19_CIS: Attagene CIS-FACTORIAL HepG2 Assay for M19 Transcription Factor (Internal Marker) (AID 2282939); conditions: HepG2 Attagene CIS-FACTORIAL M19 internal marker reporter; actives raise or lower the signal
Procedure, shortened: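 HepG2, MRTU transient transfection, 24 h dosing. Total RNA → RT-PCR → 6-FAM primer extension → HpaI digest → CE fluorescence. Bidirectional curve fit, DMSO negative control.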

[14] = ATG_Ets_CIS: Attagene CIS-FACTORIAL HepG2 Assay for human Erythroblast Transformation Specific (ETS) (AID 2282941); conditions: HepG2 ETS cis-reporter transcription, actives raise or lower the signal
Procedure, shortened: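 Endogenous transcription factor activity read as reporter mRNA via RT-PCR and capillary electrophoresis, with gain or loss fitted bidirectionally against DMSO. Human HepG2 liver cells, transiently transfected CIS reporter constructs, 24 h exposure.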

[15] = biological target: Hepatocyte nuclear factor 3-beta (Homo sapiens) (UniProt Q9Y261); assay: ATG_FoxA2_CIS: Attagene CIS-FACTORIAL HepG2 Assay for human Forkhead box A2 (FOXA2) (AID 2282942); conditions: HepG2 cis-reporter transcription factor activity, 24 h; actives raise or lower the signal
Hepatocyte nuclear factor 3-beta (Homo sapiens), sequence (Q9Y261 whole entry, looked up): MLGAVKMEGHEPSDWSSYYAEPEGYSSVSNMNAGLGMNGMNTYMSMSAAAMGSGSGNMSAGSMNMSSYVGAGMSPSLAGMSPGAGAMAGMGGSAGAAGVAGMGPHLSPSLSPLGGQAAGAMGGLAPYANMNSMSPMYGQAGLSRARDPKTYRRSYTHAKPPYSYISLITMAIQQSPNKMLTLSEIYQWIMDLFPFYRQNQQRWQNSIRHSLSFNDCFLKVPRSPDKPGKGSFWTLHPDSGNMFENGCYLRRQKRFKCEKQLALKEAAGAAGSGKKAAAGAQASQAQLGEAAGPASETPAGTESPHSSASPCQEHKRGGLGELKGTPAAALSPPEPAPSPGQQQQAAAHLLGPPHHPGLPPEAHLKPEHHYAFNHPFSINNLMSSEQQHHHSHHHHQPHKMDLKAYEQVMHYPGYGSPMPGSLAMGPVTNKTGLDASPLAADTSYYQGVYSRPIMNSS
Procedure, shortened: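 Reporter transcript induction is measured by fluorescence after capillary electrophoresis of RT-PCR products from HepG2 cells exposed 24 h. Cis-regulated reporter units report endogenous factor activity; curves fitted both directions against DMSO.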

[16] = ATG_FoxO_CIS: Attagene CIS-FACTORIAL HepG2 Assay for human Forkhead box O (FoxO) (AID 2282943); conditions: HepG2 Attagene cis-reporter, FoxO element, mRNA; actives raise or lower the signal
Procedure, shortened: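 24 h chemical exposure, HepG2 with transient cis-MRTU transfection. RNA extraction, oligo(dT) RT, reporter-specific PCR, primer-extension labelling, HpaI digestion, CE fragment analysis; bidirectional fit, DMSO baseline.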

[17] = ATG_GATA_CIS: Attagene CIS-FACTORIAL HepG2 Assay for human GATA Binding Protein (AID 2282944); conditions: HepG2 GATA cis-element reporter, Attagene multiplex mRNA; actives raise or lower the signal
Procedure, shortened: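 Cells: HepG2, transiently transfected with cis-regulated reporter transcription units. Exposure: 24 h. Detection: RT-PCR plus capillary electrophoresis of FAM-labeled fragments. Analysis: bidirectional, DMSO as baseline.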

[18] = ATG_GLI_CIS: Attagene CIS-FACTORIAL HepG2 Assay for human Zinc Finger Protein GLI1 (AID 2282945); conditions: HepG2, Attagene cis-factorial reporter mRNA, GLI element; actives raise or lower the signal
Procedure, shortened: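 HepG2 cells transiently transfected with cis-promoter multiplexed reporter units report endogenous transcription factor activity. After 24 h chemical exposure, reporter mRNA was quantified by RT-PCR, 6-FAM labelling, HpaI digestion and capillary electrophoresis, with bidirectional fitting against DMSO.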

[19] = biological target: Aryl hydrocarbon receptor (Homo sapiens) (UniProt P35869); assay: ATG_Ahr_CIS: Attagene CIS-FACTORIAL HepG2 Assay for human Aryl Hydrocarbon Receptor (Ahr) (AID 2282930); conditions: HepG2 AhR cis-factorial reporter transcription; actives raise or lower the signal
Aryl hydrocarbon receptor (Homo sapiens), sequence (P35869 whole entry, looked up): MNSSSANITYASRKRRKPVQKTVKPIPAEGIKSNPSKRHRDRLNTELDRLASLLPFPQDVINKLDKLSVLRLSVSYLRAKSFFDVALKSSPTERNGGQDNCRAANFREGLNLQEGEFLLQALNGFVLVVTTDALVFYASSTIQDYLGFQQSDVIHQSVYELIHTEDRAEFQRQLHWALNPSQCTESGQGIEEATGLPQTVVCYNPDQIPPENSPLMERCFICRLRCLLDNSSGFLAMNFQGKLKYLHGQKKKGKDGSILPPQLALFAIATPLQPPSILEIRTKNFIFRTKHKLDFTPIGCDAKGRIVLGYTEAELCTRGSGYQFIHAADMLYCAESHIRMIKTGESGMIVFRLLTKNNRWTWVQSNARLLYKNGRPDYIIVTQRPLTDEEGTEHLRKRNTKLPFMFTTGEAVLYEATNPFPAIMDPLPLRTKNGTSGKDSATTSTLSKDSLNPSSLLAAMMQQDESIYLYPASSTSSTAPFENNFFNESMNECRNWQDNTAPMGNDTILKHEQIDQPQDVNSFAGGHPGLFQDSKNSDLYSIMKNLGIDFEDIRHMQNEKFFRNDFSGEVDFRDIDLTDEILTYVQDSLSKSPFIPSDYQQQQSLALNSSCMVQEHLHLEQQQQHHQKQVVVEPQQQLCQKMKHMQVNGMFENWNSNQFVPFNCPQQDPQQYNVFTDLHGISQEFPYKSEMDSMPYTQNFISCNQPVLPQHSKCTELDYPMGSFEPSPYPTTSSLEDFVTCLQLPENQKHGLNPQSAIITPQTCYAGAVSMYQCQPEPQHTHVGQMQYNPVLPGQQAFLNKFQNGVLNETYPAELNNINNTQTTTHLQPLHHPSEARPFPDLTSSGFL
Procedure, shortened: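 Following 24 h of chemical dosing, transfected HepG2 liver cells with cis-driven reporter units were lysed for RNA; reporter mRNA was quantified via RT-PCR and capillary electrophoresis, and responses fitted bidirectionally from DMSO.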

[20] = ATG_ERE_CIS: Attagene CIS-FACTORIAL HepG2 Assay for Estrogen Response Element (ERE) (AID 2282940); conditions: HepG2 ERE cis-reporter, Attagene RNA transcript; actives raise or lower the signal
Procedure, shortened: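 After a 24 h chemical treatment, RNA from reporter-transfected HepG2 cells is reverse-transcribed, PCR-amplified and fluorescently labelled. Fragments separated by capillary electrophoresis give reporter signal; DMSO serves as negative control.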

Measured: AC50

O=C(O)CNc1ccccc1
not listed: [19] | [20]
inactive: all other assays above

O=C(O)c1ccc(O)cc1
not listed: [19] | [20]
inactive: all other assays above

C=Cc1ccc(C(C)(C)C)cc1
active: [8] 76.1 µM
not listed: [7] | [19] | [20]
inactive: all other assays above

C[Si](C)(C)O[Si](C)(C)C
not listed: [5] | [7] | [9] | [20]
inactive: all other assays above

C=C(C)C(=O)OCCOC1CC2CC1C1C=CCC21 (stereo not given)
not listed: [5] | [13] | [20]
inactive: all other assays above

C[C@@H]1CCN(C(=O)[C@H](CCCN=C(N)N)NS(=O)(=O)c2cccc3c2NC[C@H](C)C3)[C@@H](C(=O)O)C1
not listed: [2] | [14]
inactive: all other assays above

CCOC(=O)CCc1ccccc1
not listed: [2] | [7] | [9] | [20]
inactive: all other assays above

CCOc1ccc(NC(=O)CC(C)O)cc1 (stereo not given)
not listed: [2] | [15] | [20]
inactive: all other assays above

Cc1cc(C)nc(NS(=O)(=O)c2ccc(N)cc2)n1
not listed: [2] | [20]
inactive: all other assays above

C[Si]1(C)O[Si](C)(C)O[Si](C)(C)O1
not listed: [2] | [8] | [13] | [20]
inactive: all other assays above

COc1ccc(CCO)cc1
not listed: [2] | [14] | [20]
inactive: all other assays above

COC(C)(C)CC(C)=O
not listed: [2] | [19] | [20]
inactive: all other assays above

CCCC(=O)c1ccccc1
not listed: [2] | [19] | [20]
inactive: all other assays above

CCCCCCCCc1ccc(S(=O)(=O)O)cc1
active: [1] 19.7 µM | [4] 42.1 µM | [9] 155 µM | [10] 159 µM | [11] 155 µM | [13] 157 µM | [14] 156 µM | [16] 159 µM | [17] 99.5 µM | [18] 168 µM
inactive: [3] | [19] | [5] | [6] | [7] | [8] | [12] | [15]

— PubChem BioAssay (EPA / NIEHS)
